The record followed here is PubChem BioAssay (NCATS).

Activity calls are given as the source filed them. A call without a number means that no potency is given here. The call rests on the fitted dose curve; in most records, active means well fitted curve in the direction sought with a large enough effect; inconclusive means small, poorly fitted or top-dose-only effect, or another doubt; inactive means no such curve, though single readings can be large or run the other way.
Potency means the concentration at half of the fitted maximal effect.

This test is described as follows: Cellular Toxicity (caspase-3) BJ (AID 658). As to conditions: BJ fibroblasts, luminescence; Potency: caspase-3 activation; series mostly up to 91.7 µM. From the text:
NIH Chemical Genomics Center [NCGC]
NIH Molecular Libraries Screening Centers Network [MLSCN]
National Institutes of Environmental Health Sciences [NIEHS]
National Toxicology Program [NTP]
We have developed a 1536-well cell-based assay for quantitative high throughput screening (qHTS) against a number of cell lines to determine in vitro caspase 3/7 activity of small molecules. This particular assay uses BJ cell line which is derived from normal human foreskin fibroblast.
NCGC Assay Protocol Summary:
The Caspase-Glo 3/7 assay (Promega) is a homogeneous method to measure caspase-3 and caspase-7 activities in cultured cells. The quantitation of caspase 3/7 activity is based on the cleavage of a peptide-aminoluciferin substrate. After caspase cleaves the substrate the free aminoluciferin is liberated and serves as the substrate of luciferase, which generates the light. The luminescent signal is proportional to amount of caspase 3/7 activity present.
Using the Caspase-Glo 3/7 assay, the amount of caspase 3/7 activity was measured in the BJ cell line with complete culture medium following compound treatment for 16 hours. The assay was performed in opaque white 1536-well plates. In the screen, staurosporine and tamoxifen were used as positive controls. Library compounds were measured for their ability to cause the activation of caspase 3/7 in the cell line, as reflected by an increase in luminescence signal, in a concentration-dependent manner. Data were normalized to the controls for basal activity (DMSO only) and 100% stimulation (10 uM staurosporine). AC50 values were determined from concentration-response data modeled with the standard Hill equation.
qHTS protocol for caspase 3/7 assay in the BJ cells
[Step] [Parameter] [Value] [Description]
1. Reagent; 5 uL; 1000 the BJ cells/well
2. Time; 5 hr; 37 °C incubation
4. Controls; 23 nL; Tamoxifen 0.23 uM to 100 uM & staurosporine 1.4 pM to 100 uM
5. Time; 16 hr; 37 °C incubation
6. Reagent; 5 uL; Caspase-Glo 3/7 reagent
7. Time; 1 hr; Room Temperature
8. Detection; Luminescence; Viewlux plate reader
Keywords: caspase 3/7, apoptosis, the BJ cell line, luminescence, NTPHTS, NTPHTS_NCGC, NIEHS, EPA, DSSTox, MLSMR, MLSCN, NIH Roadmap, qHTS, NCGC
`O=C1OC(O)C(C(Cl)Cl)=C1Cl` (stereo not given): the Potency entry was “inactive”.
With `Nc1ccc2cc3ccccc3cc2c1`, the Potency result was “inactive”.
To `CNc1ccc(O)cc1` belongs “inactive”; to `CCC(C)Nc1ccc(NC(C)CC)cc1` (stereo not given), “inactive”.
In the case of `CN(C)c1ccc(C2(c3ccc(N(C)C)cc3)OC(=O)c3cc(N(C)C)ccc32)cc1`, the Potency result is “inactive”.
To `O=Cc1ccc(Cl)c(Cl)c1` belongs “inactive”; to `Cc1ccc(S(=O)(=O)Oc2ccc(N=Nc3ccc(-c4ccc(N=Nc5c(O)ccc6cc(S(=O)(=O)O)cc(S(=O)(=O)O)c56)c(C)c4)cc3C)cc2)cc1`, “inactive”; to `Oc1ccc2cc(SSc3ccc4cc(O)ccc4c3)ccc2c1`, “inactive”.
Consider `O=[N+]([O-])c1cc([N+](=O)[O-])c2ccc(S(=O)(=O)O)cc2c1O`, for which the Potency entry is “inactive”.
Next, `CCCCCC/C(C=O)=C\c1ccccc1`: “inactive”.
To `Cc1cc(Nc2ccc(O)cc2)ccc1N` belongs “inactive”; to `C/C=C1\C(=O)C[C@H]2[C@@H]3CCC4=CC(=O)CC[C@]4(C)[C@H]3CC[C@]12C`, “inactive”; to `CN1[C@H]2CC(OC(=O)[C@H](CO)c3ccccc3)C[C@H]1[C@H]1O[C@H]12` (stereo not given in full), “inactive”.
With `O=C(/C=C/c1ccc(O)c(O)c1)OC1C[C@](O)(C(=O)O)C[C@@H](O)[C@H]1O` (stereo not given in full), the Potency entry is “inactive”.
To `O=C(OCC(COC(=O)c1ccccc1)(COC(=O)c1ccccc1)COC(=O)c1ccccc1)c1ccccc1` belongs “inactive”; to `c1ccc2c(c1)-c1cccc3c1c-2cc1ccccc13`, “inactive”.
For `O=C=Nc1ccc(Cc2ccc(N=C=O)cc2)cc1`, the Potency result is “inactive”.
On to `C=C(C)c1ccccc1`, for which the Potency result is “inactive”.
Next, `O=C1OC2(c3cc(Br)c(O)c(Br)c3Oc3c2cc(Br)c(O)c3Br)c2c(Cl)c(Cl)c(Cl)c(Cl)c21`: “inactive”; `c1ccc2c(c1)ccc1cc3c(ccc4ccccc43)cc12`: “inactive”; `CC(=O)Nc1ccc(C(=O)CCl)cc1`: “inactive”.
Next, `ClC1=C(Cl)C(Cl)(Cl)C(Cl)=C1Cl`: 3.98 µM (active); `Cc1cccc(O)c1C`: “inactive”.
Turning to `CO[C@H]1/C=C/O[C@@]2(C)Oc3c(C)c(O)c4c(O)c(c5c(c4c3C2=O)NC2(CCN(CC(C)C)CC2)N=5)=NC(=O)/C(C)=C\C=C\[C@H](C)[C@H](O)[C@@H](C)[C@@H](O)[C@@H](C)[C@H](OC(C)=O)[C@@H]1C`, the Potency result was “inactive”.
To `CCCCCCCC[N+](CCCCCCCC)(CCCCCCCC)CCCCCCCC` belongs 12.6 µM (active).
